Casp7 inh: qHTS Assay for Allosteric/Competitive Inhibitors of Caspase-7 | Potency, µM (series often up to 57.5 µM), for the others: top-dose activity change, negative = inhibition, actives largely listed as inhibitors | AID 889, 2007 | 75,000 compounds, 0.02% hits | P55210 | recombinant caspase-7, Ac-DEVD-AFC fluorescence rate; active = well fitted inhibition curve with a large enough effect in the main read-out, with a control signal flat, not every such curve was filed as active; inconclusive = small, poorly fitted or top-dose-only effect, or a change in a side signal; also: % of control where 0% means no effect
CRE Fsk mod: Cell signaling CRE-BLA (Fsk stim); AID 662, 2007; 71,000 compounds, 2.5% hits; CHO CRE-bla reporter (cAMP response element driving beta-lactamase), forskolin EC10, beta-lactamase ratio; Potency, µM (doses to about 38.2 µM), inactives show at the top dose activity change, negative = inhibition, most hits filed as activators; active = well fitted activation curve with a large enough effect in the signal ratio, with a control signal flat, not every such curve was filed as active; inconclusive = small, poorly fitted or top-dose-only effect, or effect the other way, or a change in a side signal; the % refers to the signal ratio; also: % of control where 0% means no effect
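AC50 values, positive or negative, reflect shifts in EC10 NKH 477-induced CRE-bla reporter activity in CHO cells. Incubation lasted 3 h at 37 °C before CCF4 substrate (2 h, room temperature) and ratiometric 460/530 nm reading.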
Caspase-1 inhib: qHTS Assay for Allosteric/Competitive Inhibitors of Caspase-1. AID 900, 2007. Potency, µM (doses to about 57.5 µM), for the others: top-dose activity change, negative = inhibition, hits mostly inhibitors. 75,000 compounds, 0.03% hits. Caspase-1 enzyme, Ac-WEHD-AFC fluorogenic rate;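 also: plate controls were vehicle for no effect and no substrate for full effect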
USP2a inhib: qHTS Assay for Inhibitors of Ubiquitin-specific Protease USP2a. USP2a enzymatic assay, qHTS inhibition. 60,000 compounds, 0.1% hits. Ubiquitin carboxyl-terminal hydrolase 2 (Homo sapiens), O75604. Potency, µM (doses to about 38.3 µM), inactives show top-dose activity change, negative = inhibition, actives largely listed as inhibitors; also: nearly all actives have a fitted effect of over 60% in size
Target sequence (O75604 whole entry, looked up): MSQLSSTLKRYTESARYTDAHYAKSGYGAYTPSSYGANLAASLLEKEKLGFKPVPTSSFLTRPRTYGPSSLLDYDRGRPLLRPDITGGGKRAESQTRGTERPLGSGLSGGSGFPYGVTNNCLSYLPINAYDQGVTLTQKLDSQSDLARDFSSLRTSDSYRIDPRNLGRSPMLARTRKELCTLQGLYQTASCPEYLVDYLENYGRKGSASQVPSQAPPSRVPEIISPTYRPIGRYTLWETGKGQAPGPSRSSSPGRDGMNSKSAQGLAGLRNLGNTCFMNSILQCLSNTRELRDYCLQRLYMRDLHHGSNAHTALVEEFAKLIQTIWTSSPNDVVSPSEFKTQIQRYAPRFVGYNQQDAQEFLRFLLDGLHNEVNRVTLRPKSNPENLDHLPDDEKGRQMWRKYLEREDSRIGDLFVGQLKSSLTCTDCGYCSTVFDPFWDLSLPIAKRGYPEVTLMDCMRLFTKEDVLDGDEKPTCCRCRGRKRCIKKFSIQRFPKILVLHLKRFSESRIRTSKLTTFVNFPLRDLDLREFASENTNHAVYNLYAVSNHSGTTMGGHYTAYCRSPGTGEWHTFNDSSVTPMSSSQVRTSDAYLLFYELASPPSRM
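Inhibition is measured in a cell-free coupled assay with 20 nM USP2 core, 20 nM Ub-PLA2 and 20 uM NBD C6-HPC, 2.5 h incubation. Activity normalized to NEM control.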
TSHR ag: qHTS Assay for Agonists of the Thyroid Stimulating Hormone Receptor; Thyrotropin receptor (Homo sapiens), P16473; HEK293-CNG-TSHR cells (CNG channel as cAMP sensor), membrane potential dye, cAMP; Potency, µM (doses to about 57.1 µM), for inactives: at the top dose activation, most hits filed as activators; 73,000 compounds, 0.48% hits; active = well fitted activation curve with a large enough effect in the main read-out, with a control signal flat, not every such curve was filed as active; inconclusive = small, poorly fitted or top-dose-only effect, or a change in a side signal; inactive = no such curve, though single readings can be large or run the other way; % of control where 0% means no effect;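 also: the control signal comes from parental cells without the receptor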
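HEK 293 cells stably expressing TSHR and a cAMP-gated CNG channel; parental CNG-only cells as counterscreen. Cells preloaded 60 min with membrane potential dye plus 100 uM RO 20-1724, then compound 30 min; fluorescence read at 590 nm.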
HEK293 cAMP ctrl: qHTS Assay for Agonists of the Thyroid Stimulating Hormone Receptor: Activators of Intracellular cAMP Concentrations in Parental HEK 293 | parental HEK293 CNG cAMP sensor, membrane potential fluorescence | Potency, µM (series often up to 57.1 µM), inactives show top-dose activation, usual class: activators | 73,000 compounds, 2.5% hits | AID 938, 2007; also: % of control where 0% means no effect; nearly all actives have a fitted effect of over 55% in size
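Counterscreen for endogenous-receptor signalling: CNG-channel HEK 293 cells report cAMP rise by membrane depolarization. After 60 min dye equilibration with 100 uM RO 20-1724, compounds incubated 30 min before bottom-read fluorescence at 590 nm.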
The depositor's hits bear a star; [ ] = remark or other dose. In the library only some 5% were active in any assay of this set; here they are far more common. Unless noted, calls follow the shape of the dose curve; as a rule, active = well fitted curve in the direction sought with a large enough effect; inconclusive = small, poorly fitted or top-dose-only effect, or another doubt; inactive = no such curve, though single readings can be large; an effect the other way counts as inactive or inconclusive. Potency is read from the fitted curve at half-maximal effect.

Screening COC(=O)[C@@]1(Cc2ccc(OC)cc2)[C@H]2c3cc(C(=O)N4CCCC4)n(Cc4ccsc4Br)c3C[C@H]2CN1C(=O)c1ccccc1 returned Casp7 inh -4.5%, CRE Fsk mod -11.0%, Caspase-1 inhib -9.7%, TSHR ag inconclusive and HEK293 cAMP ctrl 2.51µM*.
For COc1ccccc1-c1nnc2sc(COc3ccc(Cl)cc3)nn12 the results were Casp7 inh -2.3%, CRE Fsk mod 7.2%, Caspase-1 inhib 0.4%, USP2a inhib 22.5%, TSHR ag inconclusive and HEK293 cAMP ctrl inconclusive.
For C[C@@H](COc1ccc(/C=C\c2ccccc2)cc1)[N+](C)(C)C the results were Casp7 inh 1.1%, CRE Fsk mod 1.4%, Caspase-1 inhib 0.4%, USP2a inhib -15.5%, TSHR ag 9.6% and HEK293 cAMP ctrl 14.0%.
Cc1ccsc1C1NC(=O)c2c(sc3c2CCN(C)C3)N1 (stereo unspecified) was read as Casp7 inh inconclusive, CRE Fsk mod 9.5%, TSHR ag -10.3% and HEK293 cAMP ctrl 2.5%.
`COc1ccc(-c2nnc3sc(COc4ccc(C)cc4)nn23)cc1` gave Casp7 inh 1.2%, CRE Fsk mod 7.3%, Caspase-1 inhib -1.4%, USP2a inhib 0.7%, TSHR ag inconclusive and HEK293 cAMP ctrl 20µM*.
For Cc1onc(-c2ccccc2Cl)c1-c1nc(-c2ccccn2)no1 the results were Casp7 inh -1.0%, CRE Fsk mod 12.6µM*, Caspase-1 inhib -3.5%, USP2a inhib 15.7%, TSHR ag inconclusive and HEK293 cAMP ctrl 31.6µM*.
For O=C(Nc1cn(-c2ccccc2)nc1-c1cccs1)c1ccco1 the results were Casp7 inh -6.6%, CRE Fsk mod 3.4%, Caspase-1 inhib -2.3%, USP2a inhib 25.9%, TSHR ag inconclusive and HEK293 cAMP ctrl 31.6µM*.
`Cc1c(C(=O)OCc2ccccc2)nnn1-c1nonc1N` gave Casp7 inh 0.0%, CRE Fsk mod -24.2%, Caspase-1 inhib -0.7%, USP2a inhib 5.1%, TSHR ag 9.3% and HEK293 cAMP ctrl 6.8%.
Screening CCCN(CCc1ccccc1)[C@H]1CCc2c(O)cccc2C1 returned Casp7 inh -0.3%, CRE Fsk mod -7.4%, Caspase-1 inhib 1.6%, USP2a inhib 3.0%, TSHR ag inconclusive and HEK293 cAMP ctrl inconclusive.
Screening CCc1nc2cc(C)nn2c2nc3ccccc3n12 returned Casp7 inh 1.1%, CRE Fsk mod 3.16µM*, Caspase-1 inhib -0.3%, USP2a inhib -0.1%, TSHR ag 23.6% and HEK293 cAMP ctrl 19.5%.
Screening CCOc1cccc(-c2nnc3sc(COc4ccc(C)cc4)nn23)c1 returned Casp7 inh -0.6%, CRE Fsk mod -2.2%, Caspase-1 inhib -2.3%, USP2a inhib -6.7%, TSHR ag inconclusive and HEK293 cAMP ctrl 25.1µM*.
CC(C)C(=O)Nc1ccc(N2CCN(S(C)(=O)=O)CC2)cc1 was read as Casp7 inh 0.8%, CRE Fsk mod -12.3%, Caspase-1 inhib 0.2%, USP2a inhib -4.2%, TSHR ag 4.9%[11.4 µM] and HEK293 cAMP ctrl -0.1%.
COC(=O)c1ccc(OCC2c3cc(OC)c(OC)cc3CCN2C(=O)C2CC2)cc1 (stereo unspecified) was read as Casp7 inh 0.2%, CRE Fsk mod 5.01µM*, Caspase-1 inhib 1.9%, USP2a inhib 26.0%, TSHR ag inconclusive and HEK293 cAMP ctrl inconclusive.
CN(C)c1ccc2c(c1)OC(N)=C(C#N)C2c1cccc(F)c1 (stereo unspecified) was read as Casp7 inh inconclusive, CRE Fsk mod inconclusive, Caspase-1 inhib inconclusive, USP2a inhib 14.2%, TSHR ag inconclusive and HEK293 cAMP ctrl 31.6µM*.
For CCN1CC=C2C(C#N)=C(N)C(C#N)(C#N)C(CCc3ccccc3)C2C1 (stereo unspecified) the results were Casp7 inh inconclusive, CRE Fsk mod 0.3%, Caspase-1 inhib inconclusive, USP2a inhib 26.6%, TSHR ag -17.2% and HEK293 cAMP ctrl -10.2%.
